This is one part of the list. The source made the active and inactive calls. No stated cut-off is given here; in the data, active means activation above about 45%; inactive means the rest.
Target: Neuropeptide Y receptor type 1 (Homo sapiens) (UniProt P25929)
Test: human Y1 receptor positive modulation or activation – cell-based, confirmation (AID 1546);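 further: cells challenged with NPY at its EC10 plus isoproterenol stimulus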
Details: cell-based NPY-Y1 potentiator/agonist assay; at 3.6 µM; active compounds read high

Sequence of Neuropeptide Y receptor type 1 (Homo sapiens) (P25929 whole entry, looked up): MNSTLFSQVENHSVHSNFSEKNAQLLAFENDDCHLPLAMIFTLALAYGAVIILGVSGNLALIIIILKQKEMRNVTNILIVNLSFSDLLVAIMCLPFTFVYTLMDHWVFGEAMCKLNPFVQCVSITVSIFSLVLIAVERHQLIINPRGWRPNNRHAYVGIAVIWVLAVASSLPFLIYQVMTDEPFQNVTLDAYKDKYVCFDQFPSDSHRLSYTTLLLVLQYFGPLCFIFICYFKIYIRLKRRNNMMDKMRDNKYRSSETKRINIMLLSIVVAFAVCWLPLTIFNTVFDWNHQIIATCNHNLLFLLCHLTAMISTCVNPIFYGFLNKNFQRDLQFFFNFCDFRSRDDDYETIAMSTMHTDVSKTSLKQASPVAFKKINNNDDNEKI

Row | SMILES | activation
1 | CC1=C/C(=N\OS(=O)(=O)c2ccccc2)C=CC1=O | 7.41% (inactive)
2 | Cc1cccc(OCC(O)CN2CCN(CCN3C(=O)c4cccc5cccc(c45)C3=O)CC2)c1C (stereo unspecified) | 63.5% (active)
3 | O=[N+]([O-])c1cc(Cl)cc(/C=N/NC(=S)Nc2cc(S(=O)(=O)N3CCOCC3)ccc2Cl)c1O | 72.1% (active)
4 | O=C(Nc1ccc2c(c1)CCC2)c1cccc(S(=O)(=O)Nc2ccccc2Cl)c1 | 5.62% (inactive)
5 | O=C(c1cccs1)N1CCN(C(=O)N2CCOCC2)CC1 | -4.4% (inactive)
6 | CC(=O)c1ccc(NC(=O)C2CC(=O)Nc3nc4ccccc4n32)cc1 (stereo unspecified) | 38.7% (inactive)
7 | CCn1c2ccccc2c2cc(NC(=O)Nc3ccc([N+](=O)[O-])cc3C)ccc21 | 26.1% (inactive)
8 | Cc1ccccc1NCC(=O)N/N=C\c1ccc([N+](=O)[O-])s1 | 34.6% (inactive)
9 | COC(=O)c1ccc(NC(=O)CN(c2ccc(C)cc2)S(=O)(=O)c2c(C)n[nH]c2C)cc1 | 43% (inactive)
10 | CSc1nc(-c2ccco2)nn1C(=O)c1ccccc1Cl | 31.6% (inactive)
11 | O=C1/C(=C/c2coc3ccc(O)cc3c2=O)SC(=S)N1c1ccccc1 | 26.1% (inactive)
12 | COCCn1nnnc1C(c1ccccc1Cl)N1CCN(c2ccccc2OC)CC1 (stereo unspecified) | -14.9% (inactive)
13 | COC(=O)c1sc(-c2ccc(C(C)(C)C)cc2)cc1NC(=O)/C=C/C(=O)O | 40.8% (inactive)
14 | O=C(Nc1ccccc1C(F)(F)F)c1cc(-c2ccc(O)cc2)on1 | 2.15% (inactive)
15 | N#Cc1ccc(C(=O)Nc2nc(-c3cccs3)c(C(=O)C(F)(F)F)s2)cc1 | -50.3% (inactive)
16 | CN1C(=O)c2ccccc2C(C(=O)NCCCN2CCCC2)C1c1c[nH]c2ccccc12 (stereo unspecified) | 7.17% (inactive)

— PubChem BioAssay AID1546 (The Scripps Research Institute Molecular Screening Center, 2009)
